Results: ChEMBL document CHEMBL1961873, “Compounds: GSK PKIS; Assays: Nanosyn kinase panel” (2012)

Assays:
[1] = target: Dual specificity protein kinase CLK3 (Homo sapiens) (UniProt P49761); settings: at 1 µM;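 also: each value is the mean inhibition of CLK3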
[2] = target: Dual specificity tyrosine-phosphorylation-regulated kinase 1A (Homo sapiens) (UniProt Q13627); settings: at 0.1 µM
[3] = target: Dual specificity tyrosine-phosphorylation-regulated kinase 1A (Homo sapiens) (UniProt Q13627); settings: at 1 µM
[4] = target: Dual specificity tyrosine-phosphorylation-regulated kinase 1B (Homo sapiens) (UniProt Q9Y463); settings: at 0.1 µM
[5] = target: Dual specificity tyrosine-phosphorylation-regulated kinase 1B (Homo sapiens) (UniProt Q9Y463); settings: at 1 µM
[6] = target: T1, Dual specificity tyrosine-phosphorylation-regulated kinase 2 (Homo sapiens) (UniProt Q92630); settings: at 0.1 µM
T1 sequence (whole entry): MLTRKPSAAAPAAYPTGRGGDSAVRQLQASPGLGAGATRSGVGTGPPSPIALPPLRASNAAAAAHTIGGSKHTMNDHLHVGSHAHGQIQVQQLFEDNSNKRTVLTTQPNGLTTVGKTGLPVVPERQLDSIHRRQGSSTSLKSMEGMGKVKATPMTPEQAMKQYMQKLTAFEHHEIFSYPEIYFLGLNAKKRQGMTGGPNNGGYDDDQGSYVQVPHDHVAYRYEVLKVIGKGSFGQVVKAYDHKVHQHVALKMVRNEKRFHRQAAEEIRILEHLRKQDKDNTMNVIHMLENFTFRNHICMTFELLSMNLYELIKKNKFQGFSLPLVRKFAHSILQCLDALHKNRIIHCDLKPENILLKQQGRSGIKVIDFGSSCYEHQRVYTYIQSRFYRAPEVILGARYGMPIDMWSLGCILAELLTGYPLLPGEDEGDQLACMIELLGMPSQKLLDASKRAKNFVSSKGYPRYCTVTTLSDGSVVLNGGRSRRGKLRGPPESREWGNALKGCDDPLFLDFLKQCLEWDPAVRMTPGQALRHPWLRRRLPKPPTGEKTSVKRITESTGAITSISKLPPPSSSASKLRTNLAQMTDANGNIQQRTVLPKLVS

[7] = target: T1, Dual specificity tyrosine-phosphorylation-regulated kinase 2 (Homo sapiens); settings: at 1 µM
[8] = target: Glycogen synthase kinase-3 alpha (Homo sapiens) (UniProt P49840); settings: at 0.1 µM
[9] = target: Glycogen synthase kinase-3 alpha (Homo sapiens) (UniProt P49840); settings: at 1 µM
[10] = target: Glycogen synthase kinase-3 beta (Homo sapiens) (UniProt P49841); settings: at 0.1 µM
[11] = target: Glycogen synthase kinase-3 beta (Homo sapiens) (UniProt P49841); settings: at 1 µM
[12] = target: Homeodomain-interacting protein kinase 1 (Homo sapiens) (UniProt Q86Z02); settings: at 0.1 µM
[13] = target: Homeodomain-interacting protein kinase 1 (Homo sapiens) (UniProt Q86Z02); settings: at 1 µM
[14] = target: T2, Homeodomain-interacting protein kinase 4 (Homo sapiens) (UniProt Q8NE63); settings: at 0.1 µM
T2 sequence (whole entry): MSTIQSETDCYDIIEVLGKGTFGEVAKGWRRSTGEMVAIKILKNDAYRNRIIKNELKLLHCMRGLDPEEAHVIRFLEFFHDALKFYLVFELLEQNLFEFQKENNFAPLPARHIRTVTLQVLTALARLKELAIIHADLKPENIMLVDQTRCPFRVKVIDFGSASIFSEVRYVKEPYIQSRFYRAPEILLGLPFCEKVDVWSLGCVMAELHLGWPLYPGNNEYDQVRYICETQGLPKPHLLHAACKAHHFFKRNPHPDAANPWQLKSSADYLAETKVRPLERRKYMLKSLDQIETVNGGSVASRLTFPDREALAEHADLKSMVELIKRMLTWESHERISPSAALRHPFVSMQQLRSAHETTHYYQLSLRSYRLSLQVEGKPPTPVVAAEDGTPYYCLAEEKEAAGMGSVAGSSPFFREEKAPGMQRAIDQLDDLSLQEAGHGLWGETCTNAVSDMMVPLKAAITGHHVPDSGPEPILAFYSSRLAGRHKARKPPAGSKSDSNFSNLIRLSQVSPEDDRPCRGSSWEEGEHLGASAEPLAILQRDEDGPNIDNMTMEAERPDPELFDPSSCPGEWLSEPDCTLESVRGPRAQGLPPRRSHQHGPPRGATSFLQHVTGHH

[15] = target: T2, Homeodomain-interacting protein kinase 4 (Homo sapiens); settings: at 1 µM
[16] = target: Mitogen-activated protein kinase 9 (Homo sapiens) (UniProt P45984); settings: at 0.1 µM
[17] = target: Mitogen-activated protein kinase 9 (Homo sapiens) (UniProt P45984); settings: at 1 µM
[18] = target: Mitogen-activated protein kinase 1 (Homo sapiens) (UniProt P28482); settings: at 0.1 µM
[19] = target: Mitogen-activated protein kinase 1 (Homo sapiens) (UniProt P28482); settings: at 1 µM
[20] = target: Mitogen-activated protein kinase 3 (Homo sapiens) (UniProt P27361); settings: at 0.1 µM;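 also: each value is a mean inhibition figure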
Sequence of Mitogen-activated protein kinase 3 (Homo sapiens) (P27361 whole entry): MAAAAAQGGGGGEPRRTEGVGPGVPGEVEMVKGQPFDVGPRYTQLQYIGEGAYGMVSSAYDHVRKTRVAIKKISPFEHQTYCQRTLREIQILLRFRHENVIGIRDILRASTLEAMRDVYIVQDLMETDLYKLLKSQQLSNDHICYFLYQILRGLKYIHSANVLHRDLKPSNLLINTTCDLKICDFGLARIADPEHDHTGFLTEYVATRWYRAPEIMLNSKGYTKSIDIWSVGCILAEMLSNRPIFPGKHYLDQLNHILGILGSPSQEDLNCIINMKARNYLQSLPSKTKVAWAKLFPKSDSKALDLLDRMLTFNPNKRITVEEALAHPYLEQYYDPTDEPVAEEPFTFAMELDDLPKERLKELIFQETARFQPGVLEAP

Sequence of Mitogen-activated protein kinase 1 (Homo sapiens) (P28482 whole entry): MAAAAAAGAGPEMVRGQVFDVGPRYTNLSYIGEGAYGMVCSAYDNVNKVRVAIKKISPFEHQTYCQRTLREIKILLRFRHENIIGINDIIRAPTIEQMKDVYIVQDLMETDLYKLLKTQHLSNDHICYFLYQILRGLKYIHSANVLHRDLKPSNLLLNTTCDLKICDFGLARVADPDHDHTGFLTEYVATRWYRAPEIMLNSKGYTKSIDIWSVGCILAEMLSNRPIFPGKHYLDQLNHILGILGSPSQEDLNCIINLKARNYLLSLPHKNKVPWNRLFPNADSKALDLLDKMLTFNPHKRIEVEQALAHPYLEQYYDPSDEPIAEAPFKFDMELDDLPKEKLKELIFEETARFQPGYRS
Sequence of Glycogen synthase kinase-3 alpha (Homo sapiens) (P49840 2-483 limits assumed): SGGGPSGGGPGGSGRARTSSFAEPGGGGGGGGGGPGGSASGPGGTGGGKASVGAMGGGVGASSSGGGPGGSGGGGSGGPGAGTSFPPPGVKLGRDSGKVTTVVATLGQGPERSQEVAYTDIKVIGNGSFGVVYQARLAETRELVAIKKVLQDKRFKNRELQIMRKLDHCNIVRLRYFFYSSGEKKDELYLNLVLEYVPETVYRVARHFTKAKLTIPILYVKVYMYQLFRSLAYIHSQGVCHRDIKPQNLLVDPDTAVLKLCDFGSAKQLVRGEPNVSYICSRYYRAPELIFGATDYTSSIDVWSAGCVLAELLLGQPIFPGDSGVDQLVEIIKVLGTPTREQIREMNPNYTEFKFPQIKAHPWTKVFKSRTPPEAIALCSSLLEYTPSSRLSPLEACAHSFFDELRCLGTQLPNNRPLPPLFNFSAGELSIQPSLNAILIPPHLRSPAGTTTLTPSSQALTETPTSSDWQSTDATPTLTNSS
Sequence of Dual specificity tyrosine-phosphorylation-regulated kinase 1B (Homo sapiens) (Q9Y463 whole entry, looked up): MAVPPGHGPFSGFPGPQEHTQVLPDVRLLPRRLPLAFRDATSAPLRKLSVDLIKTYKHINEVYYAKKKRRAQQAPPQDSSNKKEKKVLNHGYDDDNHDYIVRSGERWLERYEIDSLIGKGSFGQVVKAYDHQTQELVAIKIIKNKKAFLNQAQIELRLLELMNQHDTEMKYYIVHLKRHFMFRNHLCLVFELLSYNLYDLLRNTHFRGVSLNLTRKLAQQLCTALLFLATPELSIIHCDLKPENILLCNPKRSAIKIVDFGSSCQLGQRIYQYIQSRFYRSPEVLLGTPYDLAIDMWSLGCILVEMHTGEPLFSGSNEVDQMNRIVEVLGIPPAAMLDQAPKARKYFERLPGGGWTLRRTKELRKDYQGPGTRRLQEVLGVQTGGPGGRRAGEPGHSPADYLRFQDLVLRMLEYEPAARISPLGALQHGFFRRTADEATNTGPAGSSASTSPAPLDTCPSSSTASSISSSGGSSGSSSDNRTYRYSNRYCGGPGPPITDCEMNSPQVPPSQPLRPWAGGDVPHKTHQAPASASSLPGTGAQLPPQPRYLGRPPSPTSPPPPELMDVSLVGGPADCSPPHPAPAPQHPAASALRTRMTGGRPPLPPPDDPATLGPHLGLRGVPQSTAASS
Sequence of Dual specificity protein kinase CLK3 (Homo sapiens) (P49761 whole entry, looked up): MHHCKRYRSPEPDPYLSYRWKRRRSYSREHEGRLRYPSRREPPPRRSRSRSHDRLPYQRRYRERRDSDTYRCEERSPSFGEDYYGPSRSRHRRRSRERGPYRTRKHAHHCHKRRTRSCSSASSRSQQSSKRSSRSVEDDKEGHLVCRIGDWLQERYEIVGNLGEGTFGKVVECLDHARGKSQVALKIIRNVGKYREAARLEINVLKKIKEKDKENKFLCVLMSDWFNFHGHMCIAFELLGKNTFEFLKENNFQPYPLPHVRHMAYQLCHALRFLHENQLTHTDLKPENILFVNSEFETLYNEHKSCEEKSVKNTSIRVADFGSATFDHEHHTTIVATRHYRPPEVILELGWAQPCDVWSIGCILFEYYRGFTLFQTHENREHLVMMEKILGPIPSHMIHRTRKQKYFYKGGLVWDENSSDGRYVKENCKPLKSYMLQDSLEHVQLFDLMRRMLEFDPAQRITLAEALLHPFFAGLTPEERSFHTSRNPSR
Sequence of Homeodomain-interacting protein kinase 1 (Homo sapiens) (Q86Z02 whole entry, looked up): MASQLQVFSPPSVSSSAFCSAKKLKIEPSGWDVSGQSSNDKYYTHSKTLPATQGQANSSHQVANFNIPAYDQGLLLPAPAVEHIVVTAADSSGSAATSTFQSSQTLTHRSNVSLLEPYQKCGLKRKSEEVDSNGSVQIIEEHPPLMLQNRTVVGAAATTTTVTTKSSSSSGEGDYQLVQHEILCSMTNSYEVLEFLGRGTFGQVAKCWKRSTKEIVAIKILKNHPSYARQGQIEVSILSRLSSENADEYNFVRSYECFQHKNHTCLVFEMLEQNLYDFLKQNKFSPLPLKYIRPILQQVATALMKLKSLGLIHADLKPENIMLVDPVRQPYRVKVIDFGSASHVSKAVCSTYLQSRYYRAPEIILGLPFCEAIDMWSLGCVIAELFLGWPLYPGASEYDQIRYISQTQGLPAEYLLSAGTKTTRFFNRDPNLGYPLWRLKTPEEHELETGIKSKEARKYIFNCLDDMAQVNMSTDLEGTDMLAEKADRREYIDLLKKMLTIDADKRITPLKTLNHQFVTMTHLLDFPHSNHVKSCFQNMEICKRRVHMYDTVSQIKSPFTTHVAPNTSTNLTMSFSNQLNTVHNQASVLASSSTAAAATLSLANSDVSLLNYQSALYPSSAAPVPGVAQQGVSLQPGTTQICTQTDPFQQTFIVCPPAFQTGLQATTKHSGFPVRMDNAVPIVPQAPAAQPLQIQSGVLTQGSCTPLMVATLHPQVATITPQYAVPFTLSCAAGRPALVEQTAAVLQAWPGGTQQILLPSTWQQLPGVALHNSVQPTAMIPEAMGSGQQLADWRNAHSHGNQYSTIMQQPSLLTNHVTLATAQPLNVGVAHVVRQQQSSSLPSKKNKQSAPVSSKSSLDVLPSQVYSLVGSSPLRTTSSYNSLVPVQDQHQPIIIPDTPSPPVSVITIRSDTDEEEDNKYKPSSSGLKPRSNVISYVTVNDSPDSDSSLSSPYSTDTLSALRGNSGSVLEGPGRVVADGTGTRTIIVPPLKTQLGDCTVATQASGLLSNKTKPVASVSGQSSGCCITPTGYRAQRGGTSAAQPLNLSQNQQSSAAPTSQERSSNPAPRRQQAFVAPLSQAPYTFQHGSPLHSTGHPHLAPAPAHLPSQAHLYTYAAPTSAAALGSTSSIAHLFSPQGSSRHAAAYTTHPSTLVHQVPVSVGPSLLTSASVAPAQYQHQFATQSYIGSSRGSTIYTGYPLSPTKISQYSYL
Sequence of Glycogen synthase kinase-3 beta (Homo sapiens) (P49841 whole entry, looked up): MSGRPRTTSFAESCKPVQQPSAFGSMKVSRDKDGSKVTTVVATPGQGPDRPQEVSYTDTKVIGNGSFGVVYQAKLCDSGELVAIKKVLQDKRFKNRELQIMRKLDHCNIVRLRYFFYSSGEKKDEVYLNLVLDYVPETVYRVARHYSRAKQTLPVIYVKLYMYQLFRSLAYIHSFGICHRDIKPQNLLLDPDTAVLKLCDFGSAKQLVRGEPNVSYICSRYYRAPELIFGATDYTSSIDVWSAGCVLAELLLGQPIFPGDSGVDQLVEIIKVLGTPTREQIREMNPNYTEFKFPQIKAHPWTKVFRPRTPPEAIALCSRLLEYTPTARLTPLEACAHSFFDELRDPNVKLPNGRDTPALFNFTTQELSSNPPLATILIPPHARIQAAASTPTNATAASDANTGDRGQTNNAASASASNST
Sequence of Mitogen-activated protein kinase 9 (Homo sapiens) (P45984 whole entry, looked up): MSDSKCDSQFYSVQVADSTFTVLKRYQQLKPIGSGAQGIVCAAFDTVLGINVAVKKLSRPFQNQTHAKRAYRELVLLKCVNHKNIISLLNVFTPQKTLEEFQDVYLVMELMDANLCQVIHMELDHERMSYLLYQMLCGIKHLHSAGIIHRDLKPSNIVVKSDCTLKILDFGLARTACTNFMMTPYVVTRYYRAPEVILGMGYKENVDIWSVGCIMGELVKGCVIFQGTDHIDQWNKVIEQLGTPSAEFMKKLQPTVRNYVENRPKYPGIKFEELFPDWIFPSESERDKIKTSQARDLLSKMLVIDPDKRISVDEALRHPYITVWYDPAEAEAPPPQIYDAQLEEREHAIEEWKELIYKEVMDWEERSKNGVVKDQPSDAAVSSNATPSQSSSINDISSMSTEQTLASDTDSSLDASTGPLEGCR

| Structure (SMILES) | inhibition [1] [%] | inhibition [2] [%] | inhibition [3] [%] | inhibition [4] [%] | inhibition [5] [%] | inhibition [6] [%] | inhibition [7] [%] | inhibition [8] [%] | inhibition [9] [%] | inhibition [10] [%] | inhibition [11] [%] | inhibition [12] [%] | inhibition [13] [%] | inhibition [14] [%] | inhibition [15] [%] | inhibition [16] [%] | inhibition [17] [%] | inhibition [18] [%] | inhibition [19] [%] | inhibition [20] [%] |
| --- | --- | --- | --- | --- | --- | --- | --- | --- | --- | --- | --- | --- | --- | --- | --- | --- | --- | --- | --- | --- |
| CN(c1ccc(NC(=O)Nc2c(Cl)cccc2Cl)cc1)c1ccnc(Nc2cccc(CS(C)(=O)=O)c2)n1 | 1.23 | -0.53 | 0.63 | -0.2 | 1.52 | 2.28 | 1.29 | 4.09 | 10 | 4.11 | 9.63 | 2.01 | 5.39 | 7.1 | 18.4 | 5.56 | 8.85 | 3.03 | 2.83 | 2.56 |
| CNC(=O)c1cncc(/C=C/c2c(C)cccc2C)c1 | -2.04 | -1.29 | 2.27 | 0.49 | 1.89 | -0.14 | -0.61 | -2.93 | -0.82 | -1.93 | -0.33 | -0.47 | 2.67 | 1.19 | 6.66 | 2.54 | 1.94 | -3.06 | 0.43 | 0.86 |
| CN1CCN(CCCNc2nc3ccc(Oc4ccc(NC(=O)Nc5cc(C(F)(F)F)ccc5F)cc4)cc3[nH]2)CC1 | -3.62 | -4.06 | -2.54 | -2.52 | -2.58 | 0.8 | -0.19 | -2.85 | 0.59 | -2.95 | -1.5 | -6.94 | -3.43 | 6.45 | 40.6 | 3.11 | 8.71 | 1.47 | 0.12 | 1.55 |
| CN(C)CCOc1ccc(-c2cc(-c3ccc4c(c3)CCC4=NO)c(-c3ccncc3)o2)cc1 | 1.91 | -1.28 | 0.21 | -1.57 | -1.47 | -1.36 | -2.61 | -0.52 | -0.36 | -0.79 | 0.28 | -5.92 | 2.06 | 0.15 | 2.98 | -1.3 | 3.02 | -0.58 | 0.91 | -1.4 |
| COc1cc(Nc2ncc3c(C)nc(-c4cccc(Oc5ccccc5)c4)n3n2)cc(OC)c1OC | 2.37 | 0.25 | 5.84 | 0.92 | 2.74 | 2.11 | 1.95 | 0.37 | 0.14 | -0.59 | 0.75 | 0.25 | 10.8 | 2.78 | 7.44 | 2.43 | 4.03 | 2.11 | 8.58 | 4.14 |
| Fc1ccc(-c2ncn(C3CCNCC3)c2-c2ccnc(Oc3ccc4c(c3)OCO4)n2)cc1 | -2.27 | 3.17 | 4.78 | -1.37 | 0.33 | 3.24 | 3.38 | 2.07 | 5.18 | 2.71 | 4.03 | 1.02 | 5.62 | 4.86 | 7.7 | – | – | 7.64 | 11.4 | 5.84 |
| COc1ccc(C2=C(N3CCc4ccccc43)C(=O)NC2=O)cc1 | 4.16 | 4.7 | 13 | 1.97 | 8.53 | 3.77 | 5.13 | 11.5 | 42.9 | – | – | 4.48 | 8.68 | 3.35 | 4.04 | 3.78 | 7.16 | -0.01 | 5.89 | 4.13 |
| Fc1ccc(-c2ncn(C3CCNCC3)c2-c2ccnc(Oc3ccc(Oc4ccccc4)cc3)n2)cc1 | 1.21 | 2.96 | 3.95 | -0.87 | 0.42 | 4.61 | 7.67 | 2.97 | 2.77 | 2.21 | 3.65 | -1.61 | 2.08 | -0.8 | 0.79 | – | – | 5.58 | 9.79 | 3.67 |
| O=C(Nc1n[nH]c2cc(-c3cc(F)ccc3F)ccc12)C1CC1 | 1.26 | 2.37 | 4.39 | -0.4 | -0.93 | 2.2 | 3.59 | 7.07 | 30.4 | – | – | -1.3 | 1.85 | -0.9 | 3.56 | 4.38 | 6.23 | 2.24 | 4.09 | 4.01 |
| O=C(Nc1n[nH]c2nc(-c3ccco3)ccc12)C1CC1 | 0.48 | -0.57 | 1.05 | -0.1 | 1.34 | 1.49 | 1.64 | 11.5 | 48.9 | – | – | 0.14 | 1.4 | 2.3 | 6.99 | 0.84 | 2.1 | 0.04 | 0.76 | 0.6 |
| Nc1nccc(-c2c(-c3ccc(F)cc3)ncn2C2CCC(O)CC2)n1 (stereo unspecified) | 3.28 | 2.86 | 5.97 | 3.71 | 5.6 | -1.97 | -2.78 | 0.95 | 5.67 | 1.63 | 14.1 | 2.2 | 4 | 1.22 | 3.26 | 9.42 | 53.3 | – | -2.72 | -0.59 |
| COc1cc(N2CCN(C(C)C)CC2)ccc1Nc1nc(Nc2ccc(F)cc2C(=O)NC[C@@H](O)CO)c2cc[nH]c2n1 | 4.1 | 0.93 | 12.7 | -2.96 | 12 | 3.04 | 5.79 | -1.27 | 0.1 | -0.78 | -0.58 | 9.42 | 46.1 | 32.3 | 69.8 | 14.9 | 57.4 | 0.55 | 7.31 | 6.47 |
| NC(=O)Cc1ccccc1Oc1nccc(-c2c(-c3ccc(F)cc3)ncn2C2CCNCC2)n1 | 1.79 | 4.01 | 5.44 | 2.79 | 3.43 | 2.28 | 3.74 | 1.87 | 3.05 | -0.25 | 1.98 | 0.04 | -0.28 | 1.66 | 3.18 | – | – | 0.51 | 4.48 | 1.47 |
| NS(=O)(=O)c1ccc(N/N=C2\C(=O)Nc3ccc(-c4cnco4)cc32)cc1 | 1.68 | 29.3 | 81.2 | 4.08 | 38.5 | 9.21 | 52 | 31.6 | 67.4 | 26.4 | 65.2 | -2.16 | 25.2 | 3.05 | 15.6 | 0.65 | 2.38 | 3.21 | 7.04 | 2.36 |
| C#Cc1cccc(Nc2ncnc3ccc(OCCCCNCCS(C)(=O)=O)cc23)c1 | -1.87 | 0.92 | 4.86 | -2.75 | -1.25 | 2.91 | 7.08 | -0.41 | 1.81 | -0.71 | 1.89 | -3.09 | -1.22 | 4.39 | 24.9 | 3.91 | 4.58 | 5.06 | 5.46 | 4.38 |
| NS(=O)(=O)c1ccc(Nc2cc(-c3ccc(O)c(F)c3)n[nH]2)cc1 | 2.65 | 1.28 | 4.89 | 2.64 | 5.44 | -2.19 | 3.75 | 1.79 | 23.5 | 4.44 | 38 | 0.97 | 16.1 | 1.96 | 10.4 | -1.59 | 2.43 | – | -4.87 | -1.57 |
| C[C@@H](Oc1cc(-n2cnc3ccc(OCC4CCN(C)CC4)cc32)sc1C(N)=O)c1ccccc1Cl | 2.9 | 2.94 | 3.56 | 1.54 | 2.55 | 4.66 | 9.72 | 4.39 | 10.2 | 2.71 | 8.9 | -1.26 | 8.77 | 3.09 | 21.8 | 7.22 | 10.9 | 7.6 | 8.78 | 4.68 |
